# A selection: hits, their analogues and other compounds. The true share with any hit is near 19%.
# ELG1 repair inh = inhibitors of ELG1-dependent DNA repair in HEK293T cells. 2.3% of 330,000 active. HEK293T ELG1-luciferase reporter, luminescence, 16 h; DNA damage induced by 5-fluorouridine. Potency, µM (doses to about 46.1 µM), actives largely listed as inhibitors; note: nearly all actives have a fitted effect of over 55% in size
#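 In this reporter screen, reduction of luminescence relative to DMSO vehicle indicated activity. Compounds and 5-fluorouridine were added together to 2,000 cells per well, incubated for 16 hr at 37 °C, then developed with ONE-Glo.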
# TDP1 inh = inhibitors of human tyrosyl-DNA phosphodiesterase TDP1; 0.28% of 350,000 active; recombinant TDP1, AlphaScreen DNA substrate cleavage; Q9NUW8; Potency, µM (top dose mostly 130 µM), hits mostly inhibitors; AID 485290; note: nearly all actives have a fitted effect of over 40% in size
# Target sequence (Q9NUW8 whole entry, looked up): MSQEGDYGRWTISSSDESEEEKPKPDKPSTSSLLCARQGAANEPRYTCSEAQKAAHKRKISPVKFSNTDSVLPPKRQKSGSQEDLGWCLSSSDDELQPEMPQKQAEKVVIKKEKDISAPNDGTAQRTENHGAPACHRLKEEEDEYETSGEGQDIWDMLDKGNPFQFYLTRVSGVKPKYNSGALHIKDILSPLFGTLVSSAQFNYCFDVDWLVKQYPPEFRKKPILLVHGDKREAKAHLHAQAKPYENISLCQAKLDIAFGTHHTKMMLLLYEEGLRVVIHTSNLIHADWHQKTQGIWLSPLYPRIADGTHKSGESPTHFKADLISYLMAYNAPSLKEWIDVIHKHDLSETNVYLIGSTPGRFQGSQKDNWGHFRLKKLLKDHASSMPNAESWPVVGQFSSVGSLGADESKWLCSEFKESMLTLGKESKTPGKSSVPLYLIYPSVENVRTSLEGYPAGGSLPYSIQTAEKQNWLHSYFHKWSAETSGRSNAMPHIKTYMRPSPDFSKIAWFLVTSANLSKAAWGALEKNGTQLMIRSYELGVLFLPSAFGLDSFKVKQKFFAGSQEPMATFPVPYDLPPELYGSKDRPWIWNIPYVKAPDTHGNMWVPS
#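 Recombinant human Tdp1 (E. coli-expressed, 1 nM final) preincubated with compounds 15 min at room temperature, then 5'-biotin/3'-phosphotyrosine-FITC DNA substrate (15 nM final) added for 5 min. AlphaScreen beads (10 ug/ml final) added 10 min; cleavage lowers signal.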
# TDP1 cell CPT = growth inhibition of DT40 Tdp1-/-;hTDP1 cells with camptothecin (screen for TDP1 inhibitors) | 12% of 420,000 active | chicken DT40 Tdp1-/-;hTDP1 cells + 20 nM CPT, ATP luminescence, 48 h | AID 686979 | Potency, µM (doses to about 46.2 µM), hits mostly inhibitors; note: nearly all actives have a fitted effect of over 55% in size
#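 Chicken DT40 Tdp1-/- cells stably complemented with human TDP1 were seeded at 400 cells/well in medium containing 20 nM camptothecin, exposed to pin-transferred compounds, and grown at 37 °C for at least 48 hr. Viability was read as ATP luminescence.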
# TDP1 cell noCPT = qHTS for Inhibitors of human tyrosyl-DNA phosphodiesterase 1 (TDP1): qHTS in cells in absence of CPT. 15% of 420,000 active. DT40 Tdp1-/- hTDP1 cells, no CPT, ATP luminescence, 48 h. Potency, µM (top dose mostly 46.2 µM), usual class: inhibitors. AID 686978, 2013; note: nearly all actives have a fitted effect of over 55% in size
#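 Readout: luminescence from CellTiter-Glo after 30 min in the dark at RT. Cells: DT40 Tdp1-/- with stable hTDP1, 400/well. Exposure: compounds alone, ≥48 hr, 37 °C.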
# Giardia kill = Giardia lamblia killing. activity change, % at 7.66 µM, hits read low. 0.15% of 340,000 active. Giardia lamblia trophozoite viability; in the data active = activity change below about -80%; inconclusive = between about -30% and that limit;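 note: parasites exposed to compound for two days anaerobically before the ATP read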
#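 Anaerobic 48 hrs incubation at 37 deg C of 100 trophozoites/well with test compounds; ATPLite 1-Step luminescence, 15-30 min RT, reports cellular ATP as viability.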
# IL-1B inflam inh = inflammasome signaling inhibition, IL-1 beta readout; THP-1 LPS/ATP IL-1B secretion, AlphaLISA, 16 h; hits give low values; activity change, % at 57.5 µM; 4.7% of 360,000 active; in the data active = activity change below about -50%; inconclusive = mostly about -30% to -49%
#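 THP-1 cells pretreated 1 hr with compounds (up to 57.5 uM final), then stimulated with LPS (250 ng/mL final) plus ATP (1.25 mM final); secreted IL-1B measured by AlphaLISA after 16 hr, decreased signal indicating inhibition.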
# Hits are given with their value; – = inactive; ? = inconclusive; · = no result given; [ ] = dose if it differs, or a comment. Unless noted, calls come from the whole dose curve; as a rule, active = well fitted curve in the direction sought with a large enough effect; inconclusive = small, poorly fitted or top-dose-only effect, or another doubt; inactive = no such curve, though single readings can be large; an effect the other way counts as inactive or inconclusive.
SMILES,ELG1 repair inh,TDP1 inh,TDP1 cell CPT,TDP1 cell noCPT,Giardia kill,IL-1B inflam inh
O=C(NCc1ccco1)c1cc(-c2ccc(Cl)cc2)on1,?,–,–,–,–,–
CCCCN(C)CCNC(=O)c1cc2c(=O)n(C)c3ccccc3c2n1C,·,–,?,23.1µM,·,·
CN(C)c1ccc(NC(=O)CSc2nnc(-c3cnccn3)n2C)cc1,–,–,–,–,–,–
CCOc1c(CNCCSc2nnnn2C)cccc1OC,·,–,–,–,·,·
COC(=O)c1c(NC(=O)Cc2cccs2)sc2c1CCC(C)C2 (stereo unspecified),?,–,?,?,–,-83.4
CC(Oc1ccc(F)cc1)C(=O)Nc1ccccc1C(=O)N1CCCCC1 (stereo unspecified),–,–,15µM,?,–,–
Cc1ccc(S(=O)(=O)c2nnn3c2nc(NCc2cccs2)c2sccc23)cc1,·,–,–,–,·,·
COc1ccc(Cn2c(SCc3cc(C)ccc3C)nc3cc(OC)c(OC)cc3c2=N)cc1,?,–,8.2µM,7.31µM,–,-96.2
O=C(COC(=O)/C=C/C(=O)OCC(=O)Nc1ccccc1F)Nc1ccccc1F,–,–,?,?,–,-82
Cc1cccc(N2C(=O)N(Cc3ccc(C(C)(C)C)cc3)c3ccccc3S2(=O)=O)c1,·,–,?,21µM,·,·
COc1cc(Cl)ccc1NC(=O)COc1ccccc1C(=O)NN,?,–,?,?,–,–
Cc1ccc(C)c(NC(=O)Cn2nnc(C(=O)NCc3ccco3)c2N)c1,–,–,1.3µM,1.16µM,–,–
C=CCn1c(SCC(=O)NCC2CCCO2)nc2scc(-c3ccccc3)c2c1=O (stereo unspecified),–,–,26µM,?,–,–
Cc1ccc(NC(=O)CC2NCCNC2=O)cc1Cl (stereo unspecified),–,–,–,–,–,–
CCn1c(C)nc2cc(S(N)(=O)=O)ccc21,–,–,?,23µM,–,–
O=C(O)c1c2c(nc3ccccc13)CCCC2,·,·,–,–,·,·
Cc1cc(C)c2c(n1)SCC(=O)N2CC(=O)Nc1cccc(C)c1C,·,–,?,–,·,·
O=C(O)c1cccc(Nc2nc(Nc3ccccc3)nc(N3CCCC3)n2)c1,–,–,–,?,–,–
C[C@H](NC(=O)c1ccco1)C(=O)Nc1nc(-c2ccccn2)cs1,·,·,?,13µM,–,–
O=C(CN1CCN(S(=O)(=O)c2ccc(Br)cc2)CC1)N/N=C/c1ccco1,–,–,–,–,–,–
O=C(CC1(O)C(=O)Nc2cc(Cl)cc(Cl)c21)c1ccncc1 (stereo unspecified),–,–,?,?,–,-100.2
CCOC(=O)c1cc(-c2ccc(F)cc2)n(CCC(=O)NC2CCN(Cc3ccccc3)CC2)c1C,?,–,16.4µM,14.6µM,–,?
Fc1ccc(Cn2cnc3ccccc32)cc1,–,–,–,–,–,–
COc1ccc(C(CNC(=O)c2oc3cc(C)c(Cl)cc3c2C)N2CCCCC2)cc1 (stereo unspecified),–,–,13µM,?,–,–
CCc1nn2c(=O)c(S(=O)(=O)Nc3ccc(Cl)cc3)c(C)nc2s1,–,·,?,?,?,–
SMILES,ELG1 repair inh,TDP1 inh,TDP1 cell CPT,TDP1 cell noCPT,Giardia kill,IL-1B inflam inh
Cc1[nH]c2ccccc2c(=O)c1C(=O)/C=C/c1ccccc1,8.2µM,·,5.2µM,2.3µM,–,-101
Cc1cccc(-c2nnc(SCC#N)n2-c2cccc(Cl)c2)c1,–,–,?,?,–,?
Cc1ccc(Nc2cc(C)c3ccc(O)cc3n2)cc1C,?,–,18µM,18µM,–,–
COc1cccc(COC(=O)Nc2ccccc2)c1OC,·,·,?,?,·,–
O=C(COC(=O)C1CCCCC1)Nc1cccc(Br)c1,–,–,–,–,–,–
O=C(Nc1ccccc1)Nc1ccncc1,?,–,?,20.6µM,–,–
CCc1ccc(NC(=O)C(Cc2ccccc2)NS(=O)(=O)c2ccc3c(c2)c(=O)n(C)c(=O)n3C)cc1 (stereo unspecified),·,–,?,?,·,·
CC(=NO)C1CCC2C3CCC4CC(=NO)CCC4(C)C3C(C)(O)CC12C (stereo unspecified),·,·,?,15µM,–,–
COc1ccc(OC)c(NC(=O)Nc2ccc3[nH]ccc3c2)c1,·,·,–,–,–,–
O=C(CN1C2=NCCCN2c2ccccc21)c1cccc(Br)c1,?,–,?,23µM,–,–
COc1ccc(-c2oc3ccc(-c4cc(OC)c(OC)c(OC)c4)cc3c2C(=O)c2ccc(OC)nc2)cc1,?,·,?,?,–,–
Cc1cccc(C)c1NC(=O)CSCc1cnn(-c2ccccc2)c1-n1cccc1,·,–,10µM,10µM,·,·
CCOC(=O)C1(Cc2cccc(Cl)c2)CCCN(C(=O)c2c(CC)noc2C)C1 (stereo unspecified),?,–,?,12µM,–,–
COc1cc2c(cc1OC)-c1cc(Nc3ccc(C)cc3)nc(=O)n1CC2,–,·,–,–,–,?
COc1cccc(C(=O)N/N=C/c2cn[nH]c2-c2ccc(OC)cc2OC)c1,–,–,–,–,–,–
O=C(Nc1ccc(-c2nc3ccccc3o2)cc1)c1cc(-n2cnnc2)ccc1Cl,?,–,18µM,?,–,?
COc1ccc2nc(Nc3sc4c(c3C(N)=O)CCCC4)sc2c1,?,–,16.4µM,?,–,-100.0
Cc1ccc(Nc2nc(N3CCOCC3)c3ccccc3n2)cc1,?,–,20.6µM,20.6µM,–,-104.3
CCCN1CCN(S(=O)(=O)c2ccc3c(c2)NC(=O)C(C)S3)CC1 (stereo unspecified),–,–,?,–,–,–
CCOc1ccc(N(C)C(=O)CCc2nnc3ccc(N4CCCCC4)nn23)cc1,–,–,?,–,?,–
Cc1cccc(N2CCN(C(=O)CN3CCOc4ccccc43)CC2C)c1 (stereo unspecified),?,–,23.1µM,?,–,–
COc1ccccc1Cn1nnc2c(=O)[nH]c(C3CCN(C(=O)c4ccc(F)cc4)CC3)nc21,?,–,–,–,–,–
CC1CCCCN1C(=O)c1ccc(C(=O)N2CCCCC2C)cc1 (stereo unspecified),–,–,–,–,–,–
COc1ccccc1-c1ccnc(-n2ncc(C(=O)NCC3(N4CCOCC4)CCCC3)c2C)n1,·,·,–[9.04 µM],–,·,·
Cc1ccc(/C=N/NC(=O)CSc2nnc(-c3ccccc3)n2-c2ccc(Cl)cc2)o1,?,–,?,?,–,–
O=C(O)c1ccc(OCCCCCCOC2CCCCO2)cc1 (stereo unspecified),–,·,?,18µM,–,–
Fc1ccccc1NC(=S)Nc1ccc(Br)cc1,–,–,15µM,23µM,–,-58

# Screens deposited in PubChem BioAssay by National Center for Advancing Translational Sciences (NCATS).
